An excerpt weighted towards active compounds, which were near 19% of everything screened.
IL-1B inflam inh = inflammasome signaling inhibition, IL-1 beta readout; THP-1 LPS/ATP IL-1B secretion, AlphaLISA, 16 h; hits give low values; activity change, % at 57.5 µM; 360,000 compounds, 4.7% hits; AID 743279; in the data active means activity change below about -50%; inconclusive means mostly about -30% to -49%
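THP-1 cells pretreated 1 hr with compounds (up to 57.5 uM final), then stimulated with LPS (250 ng/mL final) plus ATP (1.25 mM final); secreted IL-1B measured by AlphaLISA after 16 hr, decreased signal indicating inhibition.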
DT40 TDP1 no CPT = qHTS for Inhibitors of human tyrosyl-DNA phosphodiesterase 1 (TDP1): qHTS in cells in absence of CPT. DT40 Tdp1-/- hTDP1 cells, no CPT, ATP luminescence, 48 h. AID 686978, 2013. Potency, µM (top dose mostly 46.2 µM), for inactives: top-dose activity change, negative = growth inhibition, most hits filed as inhibitors. 420,000 compounds, 15% hits; further: potency means the concentration at half of the fitted maximal effect; nearly all actives have a fitted effect of over 55% in size
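Camptothecin absent (DMSO only). Human TDP1-complemented DT40 knockout cells, 400 cells/well, 37 °C for minimum 48 hr; ATP measured via CellTiter-Glo, 30 min dark incubation, luminescence.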
HT1080 IDH1KD tx = kills HT-1080 cells with IDH1 knockdown; 360,000 compounds, 2% hits; HT-1080 IDH1 knockdown viability, ATP luminescence, 48 h; Potency, µM (doses to about 46.1 µM), for inactives: at the top dose activity, negative = toxicity, hits mostly cytotoxic;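 further: potency means the concentration at half of the fitted maximal effect; 0% = DMSO wells and -100% = cell-free medium wells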
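Using the IDH1-knockdown HT-1080 line run in the same batch and compound series as the NT line, viability after 48 h at 37 °C was determined by CellTiter-Glo luminescence and expressed as % activity.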
HT1080NT lethal = kills 2HG-producing HT-1080-NT fibrosarcoma cells. Potency, µM (highest dose often 46.1 µM), for inactives: top-dose activity, negative = less viability, hits mostly cytotoxic. HT-1080-NT fibrosarcoma viability, CellTiter-Glo ATP luminescence, 48 h. 360,000 compounds, 1.6% hits;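 further: NT is the 2HG producing partner of a matched IDH1 knockdown line; potency means the concentration at half of the fitted maximal effect; 0% = DMSO-treated cells and -100% = media-only wells without cells; nearly all actives have a fitted effect of over 55% in size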
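750 cells/well, RPMI + 5% FBS; 2 h settle, compound pin-transfer, 48 h at 37 degrees C. CellTiter-Glo 10 min RT, luminescence. Normalized to DMSO and media-only wells.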
ELG1 DNA repair = inhibitors of ELG1-dependent DNA repair in HEK293T cells; AID 504467; HEK293T ELG1-luciferase reporter, luminescence, 16 h; DNA damage induced by 5-fluorouridine; Potency, µM (highest dose often 46.1 µM), for inactives: at the highest dose activity change, negative = inhibition, most hits filed as inhibitors; 330,000 compounds, 2.3% hits; further: potency means the concentration at half of the fitted maximal effect; nearly all actives have a fitted effect of over 55% in size
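Cells (2,000 per well) received 5-fluorouridine plus test compound or DMSO and were incubated 16 hr at 37 °C, 5% CO2. Luciferase activity was read by luminescence 30 min after ONE-Glo addition; signal suppression marked inhibition of damage-induced ELG1 function.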
DT40 TDP1 CPT = growth inhibition of DT40 Tdp1-/-;hTDP1 cells with camptothecin (screen for TDP1 inhibitors); chicken DT40 Tdp1-/-;hTDP1 cells + 20 nM CPT, ATP luminescence, 48 h; Potency, µM (top dose mostly 46.2 µM), for the others: at the highest dose activity change, negative = growth inhibition, hits mostly inhibitors; 420,000 compounds, 12% hits; AID 686979; further: potency means the concentration at half of the fitted maximal effect; nearly all actives have a fitted effect of over 55% in size
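Chicken DT40 Tdp1-/- cells stably complemented with human TDP1 were seeded at 400 cells/well in medium containing 20 nM camptothecin, exposed to pin-transferred compounds, and grown at 37 °C for at least 48 hr. Viability was read as ATP luminescence.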
Numbers without * were called inactive; ? = inconclusive; . = not tested or not shown; [ ] = remark or other dose. Unless noted, the call rests on the fitted dose curve; in most records, active means well fitted curve in the direction sought with a large enough effect; inconclusive means small, poorly fitted or top-dose-only effect, or another doubt; inactive means no such curve, though single readings can be large; an effect the other way counts as inactive or inconclusive. Unless noted, on the % scale 0 is the no-effect control and ±100 the full control effect.

SMILES	IL-1B inflam inh	DT40 TDP1 no CPT	HT1080 IDH1KD tx	HT1080NT lethal	ELG1 DNA repair	DT40 TDP1 CPT
CCOc1ccccc1CN1CCCC(C(=O)c2cc(F)ccc2F)C1 (configuration not stated)	-15	?	-26%	-22%	-7%	-45%
C[C@@H]1O[C@@H](O[C@H]2C[C@@H](O)[C@]3(CO)[C@@H]4C(CC[C@]3(O)C2)[C@@]2(O)CC[C@H](C3COC(=O)C3)[C@@]2(C)C[C@H]4O)[C@H](O)[C@H](O)[C@H]1O (some centres not stated)	-65*	?	1.3µM*	5.2µM*	1.8µM*	-3%
Cc1ccc(CNC(=O)c2ccc(Nc3nc4ccccc4n4nnnc34)cc2)cc1	.	15µM*	.	.	.	?
C=CCn1c(O)c(/C=N/N2CCCCC2c2cccnc2)c(=O)[nH]c1=S (configuration not stated)	9	?	13%	7%	11%	-21%
CC(=O)N1CCN(Cc2ccc(Cl)nc2)CC1	35	14%	0%	6%	13%	15%
CNC(=O)OCc1n(C)cc[n+]1C	5	2%	-3%	-4%	-3%	-19%
CCOc1cc2c(cc1OCC)-n1cccc1C(c1ccc(C(C)C)cc1)NC2 (configuration not stated)	-94*	7.3µM*	21µM*	16µM*	?	8.2µM*
COc1cccc(C(=O)C2CCCN(Cc3ccccn3)C2)c1 (configuration not stated)	0	?	2%	0%	-4%	-1%
CCOC(=O)NC(C)(C)Cc1ccc(Cl)cc1	.	?	.	.	.	5%
CCCCCN1C(=O)c2cc(OC)ccc2[C@@]2(C(=O)OCC)Cc3cc(OC)ccc3[C@@H]12	-69*	5.2µM*	13µM*	15µM*	.	10µM*
O=C(C(=C1N(Cc2ccc(Cl)nc2)CCN1Cc1ccc(Cl)nc1)[N+](=O)[O-])C(Cl)Cl	-71*	16µM*	-1%	-2%	0%	?
Cc1cnn(-c2cc(Oc3ccccc3)ncn2)c1	2	5%	-22%	-1%	?	-4%
Cn1c(O)c(C=Nc2ccc(F)cc2)c(=O)[nH]c1=O	-4	-21%	-1%	-5%	21%	-3%
O=C1C(Br)C2CCC1C2C(=O)O (configuration not stated)	3	0%	-4%	2%	.	-2%
C[C@@H]1CC2C3CC=C4C[C@@H](O)CC[C@]4(C)C3CC[C@]2(C)[C@H]1O (some centres not stated)	91	?	1%	2%	-15%	-21%
CC(C)NC(=O)N1CC[C@@]2(CCCNC2)C1	.	0%	.	.	.	0%
O=C(c1ccc(Cl)cc1)C1CCCN(Cc2cccn2-c2cccnc2)C1 (configuration not stated)	-56*	13µM*	-24%	-22%	?	?
CCN1CCN(c2cc(N3CCCC3)c([N+](=O)[O-])cc2F)CC1	-7	29µM*	8%	-5%	-22%	?
CC(C)Cc1nnc(NC(=O)CCC(=O)N2CCN(CCOC(c3ccccc3)c3ccccc3)CC2)s1	-2	?	-19%	-4%	-29%	?
COC(=O)C1=C(c2ccc(-c3ccccc3)c(F)c2)C[C@@H]2CC[C@H]1N2C(=O)N1CCc2cc(OC)c(OC)cc2C1	?	?	-16%	-7%	?	?
O=C(NCc1cccnc1)Nc1ccc([N+](=O)[O-])cc1	0	-22%	-6%	-12%	2%	?
C=C1CCN([C@@H](CC(C)C)C(=O)Nc2ccc(OC)cc2)S(=O)(=O)c2ccccc21	3	23µM*	2%	-2%	.	?
O=c1cccc2n1CC1CNC[C@H]2C1	0	8%	8%	1%	9%	-5%
CCCC(=O)NC1=C(N2CC2)C(=O)C(NC(=O)CCC)=C(N2CC2)C1=O	2	1.6µM*	-18%	-27%	.	0.82µM*
CCc1ccc(N2C(=O)NC(=O)C(Cc3ccc(OC)cc3OC)C2=O)cc1 (configuration not stated)	20	0%	13%	11%	2%	-1%
SMILES	IL-1B inflam inh	DT40 TDP1 no CPT	HT1080 IDH1KD tx	HT1080NT lethal	ELG1 DNA repair	DT40 TDP1 CPT
Cc1ccc(Cn2cccc(C(=O)Nc3ccc4c(c3)OCCO4)c2=O)cc1	.	16µM*	.	.	.	21µM*
COP(=O)(OC)Oc1ccc(C(O)C(Cl)(Cl)Cl)cc1 (configuration not stated)	27	-7%	4%	16%	1%	17%
O=C(CCS(=O)(=O)c1ccccc1)Nc1nnc(-c2ccco2)o1	-2	?	-5%	1%	11%	?
O=C(O)CC1OCC=C2CN3CCC45C6=CC(=O)C(=O)C([N+](=O)[O-])=C6NC4C1C2CC35 (configuration not stated)	38	11µM*	3%	0%	4%	14µM*
CC(=O)N1CCN(CC(=O)Nc2ccc(C#N)c(Cl)c2)CC1	2	3%	2%	15%	-2%	-28%
O=C(CN1CCN(C(=O)COc2cccc(F)c2)CC1)Nc1ccc(Cl)c(C(F)(F)F)c1	?	5.2µM*	-2%	-6%	?	21µM*
CC(=O)C1=C(O)C2(C)c3c(O)c(C)c(O)c(C(C)=O)c3OC2CC1=O (configuration not stated)	-3	23µM*	-30%	?	.	?
Cc1cccc(N(C)C(=S)Oc2ccc3c(c2)CCC3)c1	.	?	.	.	.	11%
O=c1[nH]c2ccccc2n1C1CCN(C(CCc2ccccc2)c2nnnn2Cc2ccccc2)CC1 (configuration not stated)	-93*	2.6µM*	6.5µM*	7.3µM*	.	2.3µM*
C(=NC1CCCCC1)c1c[nH]c2ccccc12	16	3%	10%	4%	.	0%
C[C@H]1CNC(=O)c2c(C(=O)Nc3cccc(Cl)c3)ncn21	0	?	-7%	-16%	.	-7%
CC(=Nc1ccc2c(c1)CCC2)c1c(O)n(C)c(=O)n(C)c1=O	19	-28%	12%	8%	2%	-16%
O=C1CC(=O)N(Cc2ccccc2)C(=S)N1	-12	-11%	12%	5%	3%	-7%
NC(Cc1ccc(C(F)(F)F)cc1)c1csc(Nc2nncc3ccccc23)n1 (configuration not stated)	-67*	21µM*	?	?	.	13µM*

Screening data from PubChem.
